Source: the supplement of paper PMC10849652
Of roughly 7,900 targets only a part is listed; those with a hit were picked by preference. About 0.6% of all pairs of compound and target were hits. Unmarked numbers belong to inactive results.

Experiments:
Test in all cases: log2 fold change, soluble protein after heating vs DMSO (PISA); higher = thermal stabilisation; K562 cells, 10 uM, 30 min; active = over 0.2 and 3.5 SD of the protein, either way, in both replicates (recomputed)
bafetinib = compound: Cc1ccc(NC(=O)c2ccc(CN3CC[C@H](N(C)C)C3)c(C(F)(F)F)c2)cc1Nc1nccc(-c2cncnc2)n1 [bafetinib]
Procedure, shortened: (§1)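 Soluble protein was quantified by TMTpro 16plex LC-MS/MS after channel sums were equalised. It was obtained as the supernatant after 21,000xg for 90 min from pooled aliquots of K562 cells (2×10^6 cells/mL, 10 μM compound, 30 min) heated for 3 min across 48°C-58°C and extracted in PBS with 0.5% NP-40 at 4°C. Thermal stability values are relative to control samples and come from duplicates. They are given as log2 fold changes.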

[1] = compound: Cc1cccc(CC(=O)N2CCc3c2ccc(-c2cn(C)c4ncnc(N)c24)c3F)n1
Procedure, shortened: as §1

nilotinib = compound: Cc1cn(-c2cc(NC(=O)c3ccc(C)c(Nc4nccc(-c5cccnc5)n4)c3)cc(C(F)(F)F)c2)cn1 [nilotinib]
Procedure, shortened: as §1

[2] = compound: Cc1nc(Nc2n[nH]c3c2CN(C(=O)N[C@H](CN(C)C)c2ccccc2)C3(C)C)c2sccc2n1
Procedure, shortened: as §1

dasatinib = compound: Cc1nc(Nc2ncc(C(=O)Nc3c(C)cccc3Cl)s2)cc(N2CCN(CCO)CC2)n1 [dasatinib]
Procedure, shortened: as §1

[3] = compound: Cc1ncc(-c2ccnc(Nc3ccc(S(C)(=O)=O)cc3)n2)n1C(C)C
Procedure, shortened: as §1

[4] = compound: Cn1cc(-c2ccc3c(c2)CCN3C(=O)Cc2cccc(C(F)(F)F)c2)c2c(N)ncnc21
Procedure, shortened: as §1

[5] = compound: Cn1cc(-c2ccc3nnc(C(F)(F)c4ccc5ncccc5c4)n3n2)cn1
Procedure, shortened: as §1

tipifarnib = compound: Cn1cncc1[C@@](N)(c1ccc(Cl)cc1)c1ccc2c(c1)c(-c1cccc(Cl)c1)cc(=O)n2C [tipifarnib]
Procedure, shortened: as §1

mubritinib = compound: FC(F)(F)c1ccc(/C=C/c2nc(COc3ccc(CCCCn4ccnn4)cc3)co2)cc1 [mubritinib]
Procedure, shortened: as §1

[6] = compound: NC(=O)Nc1cc(-c2cccc(F)c2)sc1C(=O)N[C@H]1CCCNC1
Procedure, shortened: as §1

[7] = compound: NC(=O)c1cnc(N[C@@H]2CCCC[C@@H]2N)nc1Nc1cccc(-n2nccn2)c1
Procedure, shortened: as §1

[8] = compound: NC1(c2ccc(-c3nc4ccn5c(=O)[nH]nc5c4cc3-c3ccccc3)cc2)CCC1
Procedure, shortened: as §1

[9] = compound: NCC(=O)Nc1ccc(-n2nc(C(F)(F)F)cc2-c2ccc3c(ccc4ccccc43)c2)cc1
Procedure, shortened: as §1

entinostat = compound: Nc1ccccc1NC(=O)c1ccc(CNC(=O)OCc2cccnc2)cc1 [entinostat]
Procedure, shortened: as §1

vorinostat = compound: O=C(CCCCCCC(=O)Nc1ccccc1)NO [vorinostat]
Procedure, shortened: as §1

citarinostat = compound: O=C(CCCCCCNC(=O)c1cnc(N(c2ccccc2)c2ccccc2Cl)nc1)NO [citarinostat]
Procedure, shortened: as §1

silmitasertib = compound: O=C(O)c1ccc2c(c1)nc(Nc1cccc(Cl)c1)c1ccncc12 [silmitasertib]
Procedure, shortened: as §1

[10] = compound: O=C1NC(=O)C(c2cnc3ccccn23)=C1c1cn2c3c(cc(F)cc13)CN(C(=O)N1CCCCC1)CC2
Procedure, shortened: as §1

[11] = compound: c1cc(OCCN2CCCCC2)cc(-c2n[nH]c3ccc(-c4nnc[nH]4)cc23)c1
Procedure, shortened: as §1

UniProt Q15349, sequence (Q15349 whole entry, looked up): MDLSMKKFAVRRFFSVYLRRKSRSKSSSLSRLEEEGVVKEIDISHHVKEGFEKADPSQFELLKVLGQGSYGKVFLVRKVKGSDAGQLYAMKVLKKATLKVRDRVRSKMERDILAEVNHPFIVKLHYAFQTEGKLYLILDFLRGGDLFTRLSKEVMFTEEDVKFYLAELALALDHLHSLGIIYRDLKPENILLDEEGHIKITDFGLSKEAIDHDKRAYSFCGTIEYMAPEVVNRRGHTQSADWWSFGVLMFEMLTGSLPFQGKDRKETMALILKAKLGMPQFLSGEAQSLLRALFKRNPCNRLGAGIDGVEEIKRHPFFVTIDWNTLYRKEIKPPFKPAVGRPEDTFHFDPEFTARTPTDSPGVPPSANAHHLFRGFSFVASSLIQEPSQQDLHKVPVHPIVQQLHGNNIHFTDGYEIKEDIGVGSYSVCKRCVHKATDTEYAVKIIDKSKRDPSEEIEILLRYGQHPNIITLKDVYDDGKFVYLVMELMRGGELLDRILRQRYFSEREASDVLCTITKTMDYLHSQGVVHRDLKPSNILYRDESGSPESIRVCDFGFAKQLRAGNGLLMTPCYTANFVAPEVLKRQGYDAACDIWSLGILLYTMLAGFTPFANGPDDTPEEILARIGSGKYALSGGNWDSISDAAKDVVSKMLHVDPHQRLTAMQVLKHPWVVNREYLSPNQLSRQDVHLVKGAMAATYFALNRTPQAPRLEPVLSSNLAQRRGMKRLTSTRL
UniProt Q8NEM2, sequence (Q8NEM2 whole entry, looked up): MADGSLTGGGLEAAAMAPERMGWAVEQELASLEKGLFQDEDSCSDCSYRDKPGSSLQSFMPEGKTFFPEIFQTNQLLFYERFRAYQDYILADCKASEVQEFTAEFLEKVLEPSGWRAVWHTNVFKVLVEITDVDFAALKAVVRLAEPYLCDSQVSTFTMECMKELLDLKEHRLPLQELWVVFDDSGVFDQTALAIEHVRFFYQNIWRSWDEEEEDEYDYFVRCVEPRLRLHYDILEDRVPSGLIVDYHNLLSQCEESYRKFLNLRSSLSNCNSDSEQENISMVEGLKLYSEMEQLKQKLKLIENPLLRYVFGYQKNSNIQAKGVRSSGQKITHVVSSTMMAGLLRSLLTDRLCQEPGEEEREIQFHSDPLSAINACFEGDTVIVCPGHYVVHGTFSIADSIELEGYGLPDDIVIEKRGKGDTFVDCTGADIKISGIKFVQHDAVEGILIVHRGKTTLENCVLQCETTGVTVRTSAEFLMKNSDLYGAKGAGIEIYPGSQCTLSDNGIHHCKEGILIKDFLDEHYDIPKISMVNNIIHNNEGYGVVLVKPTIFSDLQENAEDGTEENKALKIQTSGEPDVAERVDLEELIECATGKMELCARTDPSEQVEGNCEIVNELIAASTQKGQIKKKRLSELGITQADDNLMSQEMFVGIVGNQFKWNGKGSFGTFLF
UniProt Q9UKM9, sequence (Q9UKM9 whole entry, looked up): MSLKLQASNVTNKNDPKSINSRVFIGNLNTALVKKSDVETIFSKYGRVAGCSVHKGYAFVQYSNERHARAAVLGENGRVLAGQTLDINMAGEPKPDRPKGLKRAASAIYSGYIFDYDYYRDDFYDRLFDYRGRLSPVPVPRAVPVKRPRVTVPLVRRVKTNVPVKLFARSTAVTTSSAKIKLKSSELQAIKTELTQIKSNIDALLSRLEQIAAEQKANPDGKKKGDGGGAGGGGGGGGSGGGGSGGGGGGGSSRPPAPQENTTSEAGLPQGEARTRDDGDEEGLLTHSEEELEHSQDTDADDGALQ
UniProt P18754, sequence (P18754 whole entry, looked up): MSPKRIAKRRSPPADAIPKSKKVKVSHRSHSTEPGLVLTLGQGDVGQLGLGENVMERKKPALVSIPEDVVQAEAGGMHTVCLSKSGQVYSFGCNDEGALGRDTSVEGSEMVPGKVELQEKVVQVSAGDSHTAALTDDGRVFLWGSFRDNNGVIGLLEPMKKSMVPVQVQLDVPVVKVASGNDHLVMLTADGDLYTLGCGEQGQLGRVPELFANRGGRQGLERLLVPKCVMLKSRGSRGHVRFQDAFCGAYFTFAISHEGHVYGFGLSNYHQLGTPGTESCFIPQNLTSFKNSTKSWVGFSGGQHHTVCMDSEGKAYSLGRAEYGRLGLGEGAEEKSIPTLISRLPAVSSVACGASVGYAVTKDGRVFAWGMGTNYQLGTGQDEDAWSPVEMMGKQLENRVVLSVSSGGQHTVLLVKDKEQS
UniProt Q9NR46, sequence (Q9NR46 whole entry, looked up): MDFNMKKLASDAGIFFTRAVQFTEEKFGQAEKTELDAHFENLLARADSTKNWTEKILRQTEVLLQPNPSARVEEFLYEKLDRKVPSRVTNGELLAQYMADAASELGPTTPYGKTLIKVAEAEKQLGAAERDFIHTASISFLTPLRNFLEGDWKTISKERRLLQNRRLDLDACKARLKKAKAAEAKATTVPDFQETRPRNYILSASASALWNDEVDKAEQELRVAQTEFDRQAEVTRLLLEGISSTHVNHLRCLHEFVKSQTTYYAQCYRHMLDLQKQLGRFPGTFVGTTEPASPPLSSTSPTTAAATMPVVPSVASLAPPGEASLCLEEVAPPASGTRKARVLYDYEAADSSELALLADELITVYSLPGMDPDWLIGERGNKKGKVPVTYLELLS
UniProt O15127, sequence (O15127 whole entry, looked up): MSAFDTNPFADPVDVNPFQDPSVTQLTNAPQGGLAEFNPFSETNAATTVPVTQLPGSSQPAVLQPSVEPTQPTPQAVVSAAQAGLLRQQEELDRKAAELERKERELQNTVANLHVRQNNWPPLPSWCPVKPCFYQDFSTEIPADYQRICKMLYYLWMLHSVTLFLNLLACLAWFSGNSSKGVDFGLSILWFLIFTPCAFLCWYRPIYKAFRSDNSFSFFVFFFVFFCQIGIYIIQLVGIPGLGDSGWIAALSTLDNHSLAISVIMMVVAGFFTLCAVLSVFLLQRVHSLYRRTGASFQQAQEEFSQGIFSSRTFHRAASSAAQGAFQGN
UniProt Q9NX18, sequence (Q9NX18 whole entry, looked up): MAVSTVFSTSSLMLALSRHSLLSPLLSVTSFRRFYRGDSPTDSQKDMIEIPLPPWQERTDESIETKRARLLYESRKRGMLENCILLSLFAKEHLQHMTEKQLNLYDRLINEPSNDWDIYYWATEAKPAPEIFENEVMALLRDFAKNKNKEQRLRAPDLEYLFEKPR
UniProt Q6NT16, sequence (Q6NT16 whole entry, looked up): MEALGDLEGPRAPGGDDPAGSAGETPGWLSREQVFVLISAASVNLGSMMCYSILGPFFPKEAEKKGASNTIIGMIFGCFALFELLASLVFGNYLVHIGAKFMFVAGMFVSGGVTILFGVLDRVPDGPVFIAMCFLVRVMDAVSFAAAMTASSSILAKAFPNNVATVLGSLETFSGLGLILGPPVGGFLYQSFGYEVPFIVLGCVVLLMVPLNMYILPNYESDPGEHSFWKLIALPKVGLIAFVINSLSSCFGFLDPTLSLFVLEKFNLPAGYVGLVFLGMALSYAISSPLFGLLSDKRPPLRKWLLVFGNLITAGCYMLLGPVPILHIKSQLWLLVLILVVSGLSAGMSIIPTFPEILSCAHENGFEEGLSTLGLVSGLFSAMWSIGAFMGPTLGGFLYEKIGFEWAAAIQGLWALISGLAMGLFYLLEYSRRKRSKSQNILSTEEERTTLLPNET
UniProt P49756, sequence (P49756 whole entry, looked up): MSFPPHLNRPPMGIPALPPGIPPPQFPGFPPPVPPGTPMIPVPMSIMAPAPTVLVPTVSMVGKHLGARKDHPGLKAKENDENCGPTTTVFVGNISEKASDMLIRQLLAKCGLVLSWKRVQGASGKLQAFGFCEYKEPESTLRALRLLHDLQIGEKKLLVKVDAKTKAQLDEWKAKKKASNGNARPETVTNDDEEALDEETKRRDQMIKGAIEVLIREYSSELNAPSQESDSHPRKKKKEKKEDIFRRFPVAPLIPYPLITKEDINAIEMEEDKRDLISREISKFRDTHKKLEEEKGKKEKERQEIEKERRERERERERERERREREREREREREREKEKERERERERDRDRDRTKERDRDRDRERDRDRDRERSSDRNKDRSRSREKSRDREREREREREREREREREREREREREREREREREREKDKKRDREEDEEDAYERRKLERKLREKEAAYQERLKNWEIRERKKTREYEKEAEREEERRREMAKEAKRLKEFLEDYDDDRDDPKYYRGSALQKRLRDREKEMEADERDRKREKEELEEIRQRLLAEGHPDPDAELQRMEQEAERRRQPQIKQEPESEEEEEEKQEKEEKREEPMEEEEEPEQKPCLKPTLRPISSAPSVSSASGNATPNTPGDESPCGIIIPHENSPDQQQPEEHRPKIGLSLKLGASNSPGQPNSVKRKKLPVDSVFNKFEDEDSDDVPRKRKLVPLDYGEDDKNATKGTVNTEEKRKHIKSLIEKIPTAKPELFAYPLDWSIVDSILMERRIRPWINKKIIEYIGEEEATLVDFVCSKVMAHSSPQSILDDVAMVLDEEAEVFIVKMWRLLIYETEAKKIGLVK
UniProt Q96IZ7, sequence (Q96IZ7 whole entry, looked up): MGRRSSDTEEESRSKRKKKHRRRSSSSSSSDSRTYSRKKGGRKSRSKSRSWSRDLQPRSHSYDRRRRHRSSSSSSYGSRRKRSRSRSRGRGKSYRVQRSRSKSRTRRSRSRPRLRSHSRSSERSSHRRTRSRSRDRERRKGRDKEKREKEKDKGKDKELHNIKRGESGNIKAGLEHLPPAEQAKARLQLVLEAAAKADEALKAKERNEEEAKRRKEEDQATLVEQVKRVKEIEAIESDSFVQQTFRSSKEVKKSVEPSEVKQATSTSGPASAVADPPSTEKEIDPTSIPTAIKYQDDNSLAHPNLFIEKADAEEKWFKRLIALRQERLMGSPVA

Row | Target | log2 fold change (bafetinib) | log2 fold change [1] | log2 fold change (nilotinib) | log2 fold change [2] | log2 fold change (dasatinib) | log2 fold change [3] | log2 fold change [4] | log2 fold change [5] | log2 fold change (tipifarnib) | log2 fold change (mubritinib) | log2 fold change [6] | log2 fold change [7] | log2 fold change [8] | log2 fold change [9] | log2 fold change (entinostat) | log2 fold change (vorinostat) | log2 fold change (citarinostat) | log2 fold change (silmitasertib) | log2 fold change [10] | log2 fold change [11]
1 | SLC18B1 (UniProt Q6NT16) | -0.071 | 0 | -0.024 | 0.04 | 0.063 | -0.016 | 0.034 | 0.198 | -0.029 | -0.018 | -0.003 | 0.022 | -0.093 | -0.025 | 0.038 | -0.162 | 0.019 | 0.076 | 0.044 | -0.044
2 | RBM25 (UniProt P49756) | -0.067 | -0.066 | -0.012 | -0.03 | -0.049 | -0.129 | -0.044 | -0.096 | 0.068 | 0.049 | 0 | 0.007 | -0.058 | -0.025 | 0.031 | 0.067 | 0.015 | 0.019 | 0.005 | -0.053
3 | RPL31 (UniProt P62899) | 0.342 | 0.024 | 0.001 | 0.179 | 0.14 | -0.041 | -0.231 | -0.082 | 0.151 | -0.095 | 0.042 | 0.099 | 0.26 | 0.075 | -0.079 | -0.012 | -0.09 | 0.048 | 0.104 | -0.12
4 | RPS4X (UniProt P62701) | 0.332 | 0 | 0.051 | 0.206 | 0.061 | -0.048 | -0.251 | -0.079 | 0.112 | -0.105 | 0.088 | 0.095 | 0.216 | 0.088 | -0.048 | 0.005 | -0.104 | 0.014 | 0.126 | -0.204
5 | SDHAF2 (UniProt Q9NX18) | -0.083 | 0.166 | -0.02 | 0.022 | 0.057 | -0.007 | 0.056 | 0.017 | 0.007 | 0.058 | -0.005 | 0.156 | -0.089 | -0.007 | -0.04 | -0.156 | -0.026 | -0.007 | -0.101 | -0.015
6 | RPS3A (UniProt P61247) | 0.243 | -0.031 | 0 | 0.201 | 0.099 | -0.033 | -0.127 | -0.045 | 0.096 | -0.058 | 0.01 | 0.084 | 0.164 | 0.035 | -0.04 | 0.041 | -0.071 | 0.017 | 0.088 | -0.131
7 | RPS6KA2 isoform 2 (UniProt Q15349) | -0.112 | 0.15 | 0.008 | -0.571 (active) | -0.228 | -0.013 | 0.001 | 0.021 | -0.069 | 0.085 | -0.129 | -0.256 | -0.269 | -0.035 | 0.067 | 0.122 | 0.106 | -0.044 | -0.056 | -0.295
8 | SH3GLB2 (UniProt Q9NR46) | -0.029 | 0.044 | -0.051 | -0.15 | -0.147 | -0.066 | 0.006 | -0.1 | -0.091 | 0.098 | -0.105 | -0.13 | -0.163 | 0.004 | 0.069 | 0.081 | 0.059 | 0.015 | -0.028 | -0.13
9 | RCC1 isoform 2 (UniProt P18754) | 0.013 | 0.002 | 0.069 | -0.137 | -0.159 | 0 | 0.139 | -0.004 | -0.112 | 0.296 | -0.084 | -0.174 | -0.18 | -0.066 | 0.132 | 0.094 | 0.026 | -0.056 | -0.132 | -0.024
10 | RETREG3 (UniProt Q86VR2) | -0.164 | -0.032 | 0.015 | 0.003 | -0.045 | 0.033 | -0.007 | 0.11 | -0.034 | 0 | 0.046 | -0.033 | -0.047 | 0.048 | 0.007 | -0.045 | 0.003 | 0.04 | -0.086 | -0.03
11 | RPS3 (UniProt P23396) | 0.219 | -0.004 | -0.009 | 0.193 | 0.063 | -0.056 | -0.132 | -0.028 | 0.075 | -0.045 | -0.006 | 0.05 | 0.117 | 0.033 | -0.055 | 0.015 | -0.035 | -0.008 | 0.029 | -0.145
12 | RPS13 (UniProt P62277) | 0.342 | 0 | 0.017 | 0.221 | 0.088 | -0.051 | -0.237 | -0.089 | 0.204 | -0.184 | 0.058 | 0.093 | 0.246 | 0.115 | -0.062 | 0.019 | -0.121 | -0.022 | 0.091 | -0.182
13 | SHCBP1 (UniProt Q8NEM2) | -0.017 | 0.041 | -0.207 | -0.459 (active) | -0.091 | 0.003 | 0.223 | 0.004 | 0.299 | 0.1 | 0.01 | -0.017 | -0.107 | -0.08 | -0.063 | 0.039 | 0.136 | 0.025 | -0.087 | -0.091
14 | SCAMP2 (UniProt O15127) | -0.113 | -0.125 | 0.084 | -0.107 | -0.027 | 0.058 | 0.11 | 0.062 | -0.061 | 0.046 | -0.007 | 0.168 | 0.001 | 0.029 | -0.001 | -0.027 | 0.189 | -0.002 | 0.109 | -0.065
15 | RALY (UniProt Q9UKM9) | 0.077 | -0.069 | -0.029 | 0.051 | 0.249 | -0.151 | -0.596 | -0.011 | -0.118 | -0.257 | -0.039 | 0.071 | 0.353 | 0.026 | -0.02 | -0.105 | -0.064 | 0.128 | 0.072 | -0.106
16 | RSRC1 (UniProt Q96IZ7) | 0.042 | -0.05 | 0.06 | -2.01 (active) | 0.028 | -0.024 | 0.003 | -0.021 | 0.038 | 0.012 | -0.019 | 0.162 | -0.005 | -0.013 | -0.04 | 0.022 | 0.049 | -0.275 (active) | -0.029 | -0.123
